Experimental data as given in PubChem BioAssay (NCATS).
Results filed as inconclusive are left out. Activity calls are given as the source filed them. Calls follow the shape of the dose curve; as a rule, active = well fitted curve in the direction sought with a large enough effect; inconclusive = small, poorly fitted or top-dose-only effect, or another doubt; inactive = no such curve, though single readings can be large; an effect the other way counts as inactive or inconclusive.

Columns and labels:
[1] = qHTS of pediatric cancer cell lines to identify multiple opportunities for drug repurposing: Primary screen for SK-N-SH cells (AID 1347098); also: nearly all actives have a fitted effect of over 65% in size; also: potency is read from the fitted curve at half-maximal effect
How it was run: (§1)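 Cells (500-1,000/well) rested 5 h, then received compounds for 48 h; metabolically active cells were measured by CellTiter-Glo luminescence. Final concentrations spanned up to 46 µM (MIPE, 11-point) or 0.59 nM-46 µM (NPC, 8-point) in primary screens, 11-point in follow-ups.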

[2] = qHTS of pediatric cancer cell lines to identify multiple opportunities for drug repurposing: Primary screen for NB1643 cells (AID 1347099); also: nearly all actives have a fitted effect of over 50% in size; also: potency is read from the fitted curve at half-maximal effect
How it was run: (§2)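 Plated cells (500-1,000 per well, growth media) were allowed to settle for 5 hours, treated with compound dilutions for 48 hours, then lysed with CellTiter-Glo for 15 min at room temperature before luminescence reading.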

[3] = qHTS of pediatric cancer cell lines to identify multiple opportunities for drug repurposing: Primary screen for LAN-5 cells (AID 1347100); also: potency is read from the fitted curve at half-maximal effect
How it was run: as §1

[4] = qHTS of pediatric cancer cell lines to identify multiple opportunities for drug repurposing: Primary screen for BT-12 cells (AID 1347101); also: nearly all actives have a fitted effect of over 25% in size; also: potency is read from the fitted curve at half-maximal effect
How it was run: as §1

[5] = qHTS of pediatric cancer cell lines to identify multiple opportunities for drug repurposing: Primary screen for Rh18 cells (AID 1347102); also: nearly all actives have a fitted effect of over 65% in size; also: potency is read from the fitted curve at half-maximal effect
How it was run: as §1

[6] = qHTS of pediatric cancer cell lines to identify multiple opportunities for drug repurposing: Primary screen for OHS-50 cells (AID 1347103); also: nearly all actives have a fitted effect of over 40% in size; also: potency is read from the fitted curve at half-maximal effect
How it was run: as §1

[7] = qHTS of pediatric cancer cell lines to identify multiple opportunities for drug repurposing: Primary screen for RD cells (AID 1347104); also: nearly all actives have a fitted effect of over 55% in size; also: potency is read from the fitted curve at half-maximal effect
How it was run: as §2

[8] = qHTS of pediatric cancer cell lines to identify multiple opportunities for drug repurposing: Primary screen for MG 63 (6-TG R) cells (AID 1347105); also: nearly all actives have a fitted effect of over 50% in size; also: potency is read from the fitted curve at half-maximal effect
How it was run: as §2

[9] = qHTS of pediatric cancer cell lines to identify multiple opportunities for drug repurposing: Primary screen for control Hh wild type fibroblast cells (AID 1347106);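 also: series mostly up to about 46 µM; a drop in luminescence marks cytotoxicity and a rise apparent proliferation; nearly all actives have a fitted effect of over 55% in size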
How it was run: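 Cells (500-1,000/well) in growth media were settled 5 h at 37 degrees C, then given compounds for 48 h. Viability was read as CellTiter-Glo luminescence. Primary runs used MIPE at 11 points (0.78 nM-46 µM) and NPC at 8 points (0.59 nM-46 µM); follow-ups used 11 points.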

[10] = qHTS of pediatric cancer cell lines to identify multiple opportunities for drug repurposing: Primary screen for Rh30 cells (AID 1347107); also: nearly all actives have a fitted effect of over 75% in size; also: potency is read from the fitted curve at half-maximal effect
How it was run: as §1

[11] = qHTS of pediatric cancer cell lines to identify multiple opportunities for drug repurposing: Primary screen for Rh41 cells (AID 1347108); also: nearly all actives have a fitted effect of over 70% in size; also: potency is read from the fitted curve at half-maximal effect
How it was run: as §2

[12] = qHTS of pediatric cancer cell lines to identify multiple opportunities for drug repurposing: Confirmatory screen for A673 cells (AID 1347110);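 also: cells exposed to compound for 48 h before the viability read; nearly all actives have a fitted effect of over 65% in size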
How it was run: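 Viability was read as ATP luminescence (CellTiter-Glo) after 48 h of compound exposure at 37 C in A673 cells seeded at 500-1,000/well. Titrations reached 46 uM final, with 11 points in the confirmatory screen. Concentration-response curves were fitted directly.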

[13] = qHTS of pediatric cancer cell lines to identify multiple opportunities for drug repurposing: Confirmatory screen for BT-12 cells (AID 1347112); also: nearly all actives have a fitted effect of over 55% in size
How it was run: as §1

[14] = qHTS of pediatric cancer cell lines to identify multiple opportunities for drug repurposing: Confirmatory screen for DAOY cells (AID 1347114); also: nearly all actives have a fitted effect of over 65% in size
How it was run: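 Viability measured as metabolically active cells via CellTiter-Glo luminescence following 48 hours of compound exposure, 11-point dilutions in confirmatory testing. 500-1,000 cells/well plated 5 hours before dosing; controls were DMSO and 2.3 µM bortezomib.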

[15] = qHTS of pediatric cancer cell lines to identify multiple opportunities for drug repurposing: Confirmatory screen for NB-EBc1 cells (AID 1347115);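 also: cells exposed to compound for 48 h before the viability read; nearly all actives have a fitted effect of over 45% in size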
How it was run: as §1

Measured: Potency

CC1(C)OC(=O)Nc2ccc(Br)cc21
not listed: [12] | [13] | [14] | [15]
inactive: all other assays above

COc1cc(NS(=O)(=O)c2ccc(N)cc2)nc(C)n1
not listed: [12] | [13] | [14] | [15]
inactive: all other assays above

NC(=O)NC1N=C([O][Al])NC1=O (stereo unspecified)
not listed: [12] | [13] | [14] | [15]
inactive: all other assays above

CCN1C(=O)c2ccccc2C1Nc1ccc(OCCN2CCCCC2)cc1 (stereo unspecified)
not listed: [12] | [13] | [14] | [15]
inactive: all other assays above

Cc1cc2nc3ccc(=[N+](C)C)cc-3sc2cc1N
active: [1] 10.9 µM | [2] 5.96 µM | [3] 1.33 µM | [4] 15.5 µM | [5] 2.99 µM | [6] 3.89 µM | [7] 4.73 µM | [8] 13.3 µM | [10] 15 µM | [11] 5.96 µM
inactive: [9]

O=C(O)Cc1ccc(OCCNC[C@H](O)c2ccccc2)cc1
not listed: [9] | [11] | [12] | [13] | [14] | [15]
inactive: all other assays above

CCOc1ncc(F)c(=O)[nH]1
not listed: [12] | [13] | [14] | [15]
inactive: all other assays above

COC(=O)c1ccc(NC(C)=O)cc1OC
not listed: [12] | [13] | [14] | [15]
inactive: all other assays above

Nc1nnnn1-c1ccccc1
not listed: [12] | [13] | [14] | [15]
inactive: all other assays above

C=CC[N+]1([C@H]2C[C@H]3[C@@H]4CC[C@H]5C[C@H](OC(C)=O)[C@@H](N6CCCCC6)C[C@]5(C)[C@H]4CC[C@]3(C)[C@H]2OC(=O)CC)CCCCC1
not listed: [12] | [13] | [14] | [15]
inactive: all other assays above

CN(CC1(C)CCCO1)S(=O)(=O)c1ccc(Cl)c(S(N)(=O)=O)c1 (stereo unspecified)
not listed: [12] | [13] | [14] | [15]
inactive: all other assays above

C[C@@H]1CCC[C@H](C)N1CCCC(O)(c1ccccc1)c1ccccn1 (stereo partly specified)
not listed: [12] | [13] | [14] | [15]
inactive: all other assays above

Nc1ncnc2nc[nH]c12
not listed: [9] | [11] | [12] | [13] | [14] | [15]
inactive: all other assays above

Cc1c(F)cc2c(=O)c(C(=O)O)cn3c2c1CCC3C (stereo unspecified)
not listed: [12] | [13] | [14] | [15]
inactive: all other assays above

C[C@H]1C[C@@H]2[C@H]([C@@H](O)C[C@@]3(C)[C@H]2CC[C@]3(O)C(=O)CO)[C@@]2(C)C=CC(=O)C=C12
inactive: all assays above

Cc1onc(-c2c(Cl)cccc2Cl)c1C(=O)Cl
not listed: [12] | [13] | [14] | [15]
inactive: all other assays above

COc1cc(OC)nc(O[C@H](C(=O)O)C(OC)(c2ccccc2)c2ccccc2)n1
not listed: [12] | [13] | [14] | [15]
inactive: all other assays above

CCCCCN(CCCOC)C(=O)C(CCC(=O)O)NC(=O)c1ccc(Cl)c(Cl)c1 (stereo unspecified)
not listed: [7] | [12] | [13] | [14] | [15]
inactive: all other assays above

CCCCCCCCCCCC[N+](C)(C)Cc1ccccc1
active: [1] 15.4 µM | [2] 6.68 µM | [4] 4.37 µM | [5] 2.11 µM | [6] 1.74 µM | [10] 18.8 µM | [11] 21.1 µM
inactive: [3]

CCCCCCCCCCCCCC[N+](C)(C)C
active: [1] 15.4 µM | [2] 23.7 µM | [3] 7.5 µM | [4] 3.89 µM | [5] 4.22 µM | [6] 3.09 µM | [8] 26.6 µM

CCOc1ccc(NS(=O)(=O)c2ccc(N)cc2)nn1
not listed: [7] | [11] | [12] | [13] | [14] | [15]
inactive: all other assays above
